# Measurements published in PubChem BioAssay (NCATS).
# “And” between values parts separate entries of the source, which are not always exact repeats. Equal values may be shown once. Inconclusive results are not listed. The source made the active and inactive calls. Unless noted, calls come from the whole dose curve; as a rule, active = well fitted curve in the direction sought with a large enough effect; inconclusive = small, poorly fitted or top-dose-only effect, or another doubt; inactive = no such curve, though single readings can be large; an effect the other way counts as inactive or inconclusive.
# Legend:
# [1] = qHTS Assay for Identification of Small Molecule Agonists for NFkB Signaling Pathway. (AID 624478); conditions: NFkB pathway reporter cell assay, agonist mode, cells co-stimulated with 10 pM TNF alpha; series mostly up to 46.1 µM;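 note: compounds tested together with TNF alpha at its EC50 of 10 pM; 0% is about no effect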
# Method in brief: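 Compounds were added with 10 pM TNF alpha (EC50 level) to ME-180 NFkB-bla cells in low-serum Opti-MEM and incubated 5 hrs at 37 C. Beta-lactamase FRET read-out used 405 nm excitation and 460 and 530 nm emission.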
# [2] = Cell Proliferation Assay against the TMD8 Cell Line (AID 651645); conditions: TMD8 DLBCL cell line proliferation/viability; at 46.1 µM (top of the series);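 note: cells exposed to compound for 48 h before reading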
# Method in brief: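 Cell viability of the ABC DLBCL line TMD8 is measured by CellTiter-Glo luminescence following a 48-hour incubation with compound. Percent activity uses DMSO as 100% and 9.2 uM bortezomib (final) as 0%.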
# [3] = Cell Proliferation Assay against the HBL1 Cell Line (AID 651646); conditions: HBL1 DLBCL cells; at 46.1 µM (top of the series);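 note: cells exposed to compound for 48 h before reading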
# Method in brief: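 CellTiter-Glo luminescence after 48 h compound exposure at 37C gives percent activity, with DMSO as 100% and 9.2 uM bortezomib final as 0%. Cells: 500 log-phase HBL1 per well, RPMI plus 5% FBS.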
# [4] = Cell Proliferation Assay against the TMD8 Cell Line (Caspase readout at 8 hrs) (AID 651713); conditions: TMD8 lymphoma cells, caspase activation luminescence; series mostly up to 46.1 µM; note: potency is the fitted concentration of half-maximal effect;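 for caspase activation: 0% = DMSO and 100% = 9.2 µM bortezomib caspase signal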
# Method in brief: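 Apoptosis read-out: Caspase-Glo luminescence after 8 h compound exposure of TMD8 lymphoma cells at 37C, 5% CO2. Signals were normalized as percent activity between DMSO and bortezomib (9.2 uM final) controls.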
# [5] = qHTS Assay for Identification of Small Molecule Antagonists for NFkB Signaling Pathway. (AID 624479; calls by dose curve; note: potency is the fitted concentration of half-maximal effect); conditions: NFkB pathway reporter cell assay, antagonist mode; series mostly up to 38.3 µM
# [6] = Cell Proliferation Assay against the TMD8 Cell Line (Caspase readout at 16 hrs) (AID 651712); conditions: TMD8 lymphoma cells, caspase activation luminescence; series mostly up to 46.1 µM; note: potency is the fitted concentration of half-maximal effect;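 for caspase activation: 0% = DMSO and 100% = 9.2 µM bortezomib caspase activation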
# Method in brief: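 Caspase-Glo luminescence measured apoptosis after a 16 h, 37 C compound exposure of TMD8 cells (500 cells/well, 5% FBS RPMI). DMSO set 0% and bortezomib at 9.2 uM final set 100% activity.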
Compound,outcome [1],viability (% of control) [2],"viability, percent of control [3]",Potency [4],Potency [5],Potency [6]
COc1cc2c(Oc3ccc4[nH]c(C)cc4c3F)ncnc2cc1OCCCN1CCCC1,inactive,1.51%,1.27%,–,–,–
CC(=O)Nc1sc2c(c1-c1nc3ccccc3s1)CNC2,inactive,4.93%,22.5%,33.2 µM (active),–,–
C[C@@H](Oc1cc(-n2cnc3ccc(CN4CCN(C)CC4)cc32)sc1C(N)=O)c1ccccc1C(F)(F)F,–,2.56%,3.16%,23.5 µM (active),inactive,–
CC[C@H](CO)Nc1nc(NCc2ccccc2)c2ncn(C(C)C)c2n1,inactive,7.77%,55%,–,–,0.935 µM (active)
Cc1cc(Nc2cc(N3CCN(C)CC3)nc(C=Cc3ccccc3)n2)n[nH]1,inactive,9.16%,3.87%,inactive,–,–
O=C(NCCCNc1nc(Nc2cccc(NC(=O)N3CCCC3)c2)ncc1I)c1cccs1,inactive,1.52% and 1.4%,26.8% and 21.3%,26.4 µM (active) and 29.6 µM (active),9.43 µM (active) and 5.3 µM (active),13.2 µM (active) and 5.9 µM (active)
CCN(CC)CCCCNc1ncc2cc(-c3cc(OC)cc(OC)c3)c(NC(=O)NC(C)(C)C)nc2n1,–,3%,7.6%,26.4 µM (active),–,inactive
CCC(=C(c1ccccc1)c1ccc(OCCN(C)C)cc1)c1ccccc1,–,-0.936%,-1.5%,33.2 µM (active),21.1 µM (active),–
CC(=O)OCC(=O)[C@@]1(O)[C@H](C)C[C@H]2[C@@H]3C=C(C)C4=Cc5c(cnn5-c5ccccc5)C[C@]4(C)[C@@H]3[C@@H](O)C[C@@]21C,inactive,3.02%,2.93%,inactive,–,20.9 µM (active)
COc1cc(C(C)C)c2c(c1)S(=O)(=O)N(COc1cc(=O)n3cccc(OCCN4CCCCC4)c3n1)C2=O,–,0.892%,1.12%,–,14.9 µM (active),inactive
Nc1ccc(C(=O)c2cc3c(ccc4ccccc43)[nH]2)cc1,inactive,28.2%,14.4%,inactive,14.9 µM (active),26.4 µM (active)
CC(C)(C)OC(=O)Nc1ccc(-c2cc(C(=O)NCCCCCCC(=O)NO)no2)cc1,–,2.43%,3.39%,–,inactive,1.32 µM (active)
CC1(O)CC(c2nc(-c3ccc4ccc(-c5ccccc5)nc4c3)c3c(N)nccn23)C1 (stereo not given),–,2.23%,43%,inactive,–,26.4 µM (active)
Cc1ccc(C(N)=O)cc1Nc1nccc(-c2cn(C(C)C)c3cnccc23)n1,–,5.31%,14.4%,14.8 µM (active),0.421 µM (active),2.64 µM (active)
CNc1nccc(-c2cccnc2Oc2cc(C(=O)Nc3cccc(C(F)(F)F)c3)ccc2C)n1,–,6.17%,25.3%,inactive,13.3 µM (active),–
Cc1cc(Nc2cc(NC(=O)c3c(Cl)cccc3Cl)ccn2)nc(N)n1,inactive,2.69%,31.3%,29.6 µM (active),0.266 µM (active),18.7 µM (active)
Cn1c(=O)n(-c2ccc(C(C)(C)C#N)cc2)c2c3cc(-c4cnc5ccccc5c4)ccc3ncc21,–,10.6%,38.2%,–,inactive,20.9 µM (active)
Cn1cncc1[C@@](N)(c1ccc(Cl)cc1)c1ccc2c(c1)c(-c1cccc(Cl)c1)cc(=O)n2C,inactive,1.01%,1.3%,–,–,–
CN(C)CCCN=c1c2ccccc2n(C)c2[nH]c(=O)n(C)c(=O)c12,–,1.93%,32.9%,26.4 µM (active),–,20.9 µM (active)
CC(C)(C)c1cc(C(C)(C)C)c(NC(=O)c2c[nH]c3ccccc3c2=O)cc1O,–,5.21%,5.33%,–,23.7 µM (active),–
CC(C)(C)c1cc(NC(=O)Nc2ccc(-c3cn4c(n3)sc3cc(OCCN5CCOCC5)ccc34)cc2)no1,inactive,41.9%,30.7%,inactive,13.3 µM (active),inactive
COc1cc(=C2C=c3ccccc3=N2)[nH]c1=Cc1[nH]c(C)cc1C,–,6.25%,26%,inactive,inactive,–
